In ChEMBL document CHEMBL1961873, “Compounds: GSK PKIS; Assays: Nanosyn kinase panel” (2012):

Assays:
[1] = molecular target: Ribosomal protein S6 kinase alpha-6 (Homo sapiens) (UniProt Q9UK32); conditions: at 1 µM;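 note: each value is a mean inhibition of RSK4 from a GSK PKIS panel screen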
[2] = molecular target: T1, Serine/threonine-protein kinase Sgk1 (Homo sapiens) (UniProt O00141); conditions: at 0.1 µM
T1 sequence (whole entry): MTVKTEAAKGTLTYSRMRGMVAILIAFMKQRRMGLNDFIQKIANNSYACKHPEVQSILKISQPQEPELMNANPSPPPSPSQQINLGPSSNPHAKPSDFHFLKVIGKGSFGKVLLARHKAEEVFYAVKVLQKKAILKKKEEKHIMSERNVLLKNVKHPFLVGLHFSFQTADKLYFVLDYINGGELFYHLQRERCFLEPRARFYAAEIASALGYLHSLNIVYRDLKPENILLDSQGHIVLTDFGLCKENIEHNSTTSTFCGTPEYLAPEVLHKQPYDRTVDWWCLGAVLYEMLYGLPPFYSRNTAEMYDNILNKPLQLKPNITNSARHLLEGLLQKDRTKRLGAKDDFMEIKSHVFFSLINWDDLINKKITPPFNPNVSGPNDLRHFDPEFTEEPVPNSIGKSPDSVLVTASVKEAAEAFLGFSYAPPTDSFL

[3] = molecular target: T1, Serine/threonine-protein kinase Sgk1 (Homo sapiens); conditions: at 1 µM
[4] = molecular target: T2, Serine/threonine-protein kinase Sgk2 (Homo sapiens) (UniProt Q9HBY8); conditions: at 0.1 µM
T2 sequence (whole entry): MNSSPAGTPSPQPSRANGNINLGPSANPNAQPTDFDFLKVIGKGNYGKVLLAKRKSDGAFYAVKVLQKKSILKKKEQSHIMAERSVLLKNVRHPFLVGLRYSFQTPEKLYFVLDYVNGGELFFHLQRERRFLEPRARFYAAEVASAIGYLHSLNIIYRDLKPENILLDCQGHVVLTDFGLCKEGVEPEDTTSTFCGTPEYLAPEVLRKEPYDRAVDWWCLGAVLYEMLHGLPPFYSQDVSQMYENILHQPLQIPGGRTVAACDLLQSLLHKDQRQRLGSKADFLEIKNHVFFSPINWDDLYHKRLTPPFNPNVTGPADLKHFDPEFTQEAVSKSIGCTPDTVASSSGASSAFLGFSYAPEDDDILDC

[5] = molecular target: T2, Serine/threonine-protein kinase Sgk2 (Homo sapiens); conditions: at 1 µM
[6] = molecular target: T3, Serine/threonine-protein kinase Sgk3 (Homo sapiens) (UniProt Q96BR1); conditions: at 0.1 µM
T3 sequence (whole entry): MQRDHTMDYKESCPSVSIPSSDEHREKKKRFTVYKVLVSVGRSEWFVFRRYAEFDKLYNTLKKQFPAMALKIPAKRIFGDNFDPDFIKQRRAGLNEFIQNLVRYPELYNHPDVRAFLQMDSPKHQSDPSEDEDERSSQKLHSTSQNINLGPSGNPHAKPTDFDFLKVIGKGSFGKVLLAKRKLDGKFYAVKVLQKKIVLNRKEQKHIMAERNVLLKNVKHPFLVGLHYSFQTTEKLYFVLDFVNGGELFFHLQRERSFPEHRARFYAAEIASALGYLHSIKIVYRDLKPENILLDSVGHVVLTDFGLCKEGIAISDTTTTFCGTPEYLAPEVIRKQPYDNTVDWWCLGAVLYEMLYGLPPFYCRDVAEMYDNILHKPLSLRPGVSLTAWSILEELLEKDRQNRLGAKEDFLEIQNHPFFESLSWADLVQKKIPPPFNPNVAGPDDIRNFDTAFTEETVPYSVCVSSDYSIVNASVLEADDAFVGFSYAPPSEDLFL

[7] = molecular target: T3, Serine/threonine-protein kinase Sgk3 (Homo sapiens); conditions: at 1 µM
[8] = molecular target: 5'-AMP-activated protein kinase catalytic subunit alpha-1 (Homo sapiens) (UniProt Q13131); conditions: at 0.1 µM
[9] = molecular target: 5'-AMP-activated protein kinase catalytic subunit alpha-1 (Homo sapiens) (UniProt Q13131); conditions: at 1 µM
[10] = molecular target: 5'-AMP-activated protein kinase catalytic subunit alpha-2 (Homo sapiens) (UniProt P54646); conditions: at 0.1 µM
[11] = molecular target: 5'-AMP-activated protein kinase catalytic subunit alpha-2 (Homo sapiens) (UniProt P54646); conditions: at 1 µM
[12] = molecular target: T4, NUAK family SNF1-like kinase 1 (Homo sapiens) (UniProt O60285); conditions: at 0.1 µM
T4 sequence (whole entry): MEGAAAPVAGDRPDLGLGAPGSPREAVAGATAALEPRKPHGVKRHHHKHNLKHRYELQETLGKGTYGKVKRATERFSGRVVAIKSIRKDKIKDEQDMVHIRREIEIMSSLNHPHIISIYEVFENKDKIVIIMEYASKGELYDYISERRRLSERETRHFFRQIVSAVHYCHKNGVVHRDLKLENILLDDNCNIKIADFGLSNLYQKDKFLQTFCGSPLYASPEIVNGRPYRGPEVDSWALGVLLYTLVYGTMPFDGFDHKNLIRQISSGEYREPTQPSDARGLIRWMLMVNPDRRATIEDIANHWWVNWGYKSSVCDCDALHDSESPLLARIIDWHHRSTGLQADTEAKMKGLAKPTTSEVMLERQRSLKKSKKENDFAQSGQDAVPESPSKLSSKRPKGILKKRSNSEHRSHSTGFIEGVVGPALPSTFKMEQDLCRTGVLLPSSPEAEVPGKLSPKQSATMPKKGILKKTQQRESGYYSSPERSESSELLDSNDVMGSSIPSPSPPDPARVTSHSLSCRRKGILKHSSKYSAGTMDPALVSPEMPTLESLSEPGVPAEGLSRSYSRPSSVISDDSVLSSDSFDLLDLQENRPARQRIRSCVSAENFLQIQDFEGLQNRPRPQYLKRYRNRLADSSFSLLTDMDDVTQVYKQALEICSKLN

[13] = molecular target: T4, NUAK family SNF1-like kinase 1 (Homo sapiens); conditions: at 1 µM
[14] = molecular target: T5, Serine/threonine-protein kinase BRSK1 (Homo sapiens) (UniProt Q8TDC3); conditions: at 0.1 µM
T5 sequence (whole entry): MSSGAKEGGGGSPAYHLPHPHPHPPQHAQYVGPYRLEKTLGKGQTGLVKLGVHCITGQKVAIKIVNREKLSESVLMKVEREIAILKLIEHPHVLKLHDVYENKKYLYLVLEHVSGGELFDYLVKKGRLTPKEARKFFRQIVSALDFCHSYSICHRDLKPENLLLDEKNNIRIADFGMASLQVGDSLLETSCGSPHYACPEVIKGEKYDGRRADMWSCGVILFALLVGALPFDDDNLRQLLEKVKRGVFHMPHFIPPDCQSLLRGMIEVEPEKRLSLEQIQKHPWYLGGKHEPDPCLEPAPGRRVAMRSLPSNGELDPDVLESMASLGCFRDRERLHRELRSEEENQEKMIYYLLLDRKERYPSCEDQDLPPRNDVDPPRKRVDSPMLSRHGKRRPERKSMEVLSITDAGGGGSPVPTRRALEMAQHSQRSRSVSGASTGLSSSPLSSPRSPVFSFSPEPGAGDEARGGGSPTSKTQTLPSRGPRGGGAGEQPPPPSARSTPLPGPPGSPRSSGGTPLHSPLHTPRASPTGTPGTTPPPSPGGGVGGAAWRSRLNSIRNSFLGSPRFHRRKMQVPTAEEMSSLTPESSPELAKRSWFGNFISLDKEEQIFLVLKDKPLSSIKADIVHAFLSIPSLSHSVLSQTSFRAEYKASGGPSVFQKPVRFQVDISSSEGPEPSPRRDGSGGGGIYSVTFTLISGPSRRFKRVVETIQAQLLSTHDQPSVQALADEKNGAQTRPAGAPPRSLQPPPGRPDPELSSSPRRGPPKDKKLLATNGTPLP

[15] = molecular target: T5, Serine/threonine-protein kinase BRSK1 (Homo sapiens); conditions: at 1 µM
[16] = molecular target: T6, Serine/threonine-protein kinase BRSK2 (Homo sapiens) (UniProt Q8IWQ3); conditions: at 0.1 µM
T6 sequence (whole entry): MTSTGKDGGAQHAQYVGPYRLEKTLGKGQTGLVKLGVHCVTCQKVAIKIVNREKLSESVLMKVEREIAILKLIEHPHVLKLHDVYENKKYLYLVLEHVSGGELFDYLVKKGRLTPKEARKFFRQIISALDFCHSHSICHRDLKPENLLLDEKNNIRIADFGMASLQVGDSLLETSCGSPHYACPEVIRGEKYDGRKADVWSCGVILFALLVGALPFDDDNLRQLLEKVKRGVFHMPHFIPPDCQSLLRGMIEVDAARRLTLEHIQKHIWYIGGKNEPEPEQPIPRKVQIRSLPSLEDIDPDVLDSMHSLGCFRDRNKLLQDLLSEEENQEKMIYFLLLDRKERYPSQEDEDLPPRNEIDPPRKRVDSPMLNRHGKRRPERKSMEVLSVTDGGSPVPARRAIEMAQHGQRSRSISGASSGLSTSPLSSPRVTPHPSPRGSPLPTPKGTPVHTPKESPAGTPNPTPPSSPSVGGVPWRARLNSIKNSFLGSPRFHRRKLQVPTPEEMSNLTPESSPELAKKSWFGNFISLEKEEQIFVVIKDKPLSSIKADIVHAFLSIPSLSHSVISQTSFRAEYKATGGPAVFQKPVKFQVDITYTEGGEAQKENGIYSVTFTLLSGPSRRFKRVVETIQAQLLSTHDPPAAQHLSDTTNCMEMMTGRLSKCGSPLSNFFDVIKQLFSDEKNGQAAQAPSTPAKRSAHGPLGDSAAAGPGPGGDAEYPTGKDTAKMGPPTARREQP

[17] = molecular target: T6, Serine/threonine-protein kinase BRSK2 (Homo sapiens); conditions: at 1 µM
[18] = molecular target: Calcium/calmodulin-dependent protein kinase type 1D (Homo sapiens) (UniProt Q8IU85); conditions: at 0.1 µM
[19] = molecular target: Calcium/calmodulin-dependent protein kinase type 1D (Homo sapiens) (UniProt Q8IU85); conditions: at 1 µM
[20] = molecular target: Calcium/calmodulin-dependent protein kinase type II subunit alpha (Homo sapiens) (UniProt Q9UQM7); conditions: at 0.1 µM;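 note: reported values are averages (mean inhibition of CAMK2A)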
Chain of Calcium/calmodulin-dependent protein kinase type II subunit alpha (Homo sapiens) (Q9UQM7 whole entry): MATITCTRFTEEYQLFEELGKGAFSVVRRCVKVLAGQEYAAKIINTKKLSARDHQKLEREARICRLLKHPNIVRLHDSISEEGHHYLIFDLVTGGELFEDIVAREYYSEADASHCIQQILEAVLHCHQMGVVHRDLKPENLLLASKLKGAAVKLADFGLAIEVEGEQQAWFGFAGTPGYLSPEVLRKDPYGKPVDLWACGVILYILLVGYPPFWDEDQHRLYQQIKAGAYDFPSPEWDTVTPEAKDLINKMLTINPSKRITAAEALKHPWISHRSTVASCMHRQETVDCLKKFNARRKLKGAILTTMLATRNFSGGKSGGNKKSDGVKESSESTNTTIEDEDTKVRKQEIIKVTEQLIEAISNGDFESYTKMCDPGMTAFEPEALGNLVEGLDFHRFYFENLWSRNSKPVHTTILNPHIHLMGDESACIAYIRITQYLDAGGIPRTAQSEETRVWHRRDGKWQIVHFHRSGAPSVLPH

Chain of 5'-AMP-activated protein kinase catalytic subunit alpha-2 (Homo sapiens) (P54646 whole entry, looked up): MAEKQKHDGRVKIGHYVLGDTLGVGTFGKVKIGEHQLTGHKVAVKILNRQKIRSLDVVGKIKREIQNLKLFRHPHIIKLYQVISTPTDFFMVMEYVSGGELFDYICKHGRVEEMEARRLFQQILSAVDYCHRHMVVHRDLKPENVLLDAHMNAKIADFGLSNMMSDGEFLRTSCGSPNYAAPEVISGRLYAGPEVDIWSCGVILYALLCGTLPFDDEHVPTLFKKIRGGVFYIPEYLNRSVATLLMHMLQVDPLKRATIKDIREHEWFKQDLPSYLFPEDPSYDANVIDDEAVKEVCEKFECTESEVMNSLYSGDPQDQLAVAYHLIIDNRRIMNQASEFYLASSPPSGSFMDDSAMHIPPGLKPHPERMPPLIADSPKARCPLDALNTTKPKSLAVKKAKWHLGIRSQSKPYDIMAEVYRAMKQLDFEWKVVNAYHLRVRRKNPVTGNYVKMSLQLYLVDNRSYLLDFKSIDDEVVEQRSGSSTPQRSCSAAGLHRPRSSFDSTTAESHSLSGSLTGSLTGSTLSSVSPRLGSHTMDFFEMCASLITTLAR
Chain of 5'-AMP-activated protein kinase catalytic subunit alpha-1 (Homo sapiens) (Q13131 whole entry, looked up): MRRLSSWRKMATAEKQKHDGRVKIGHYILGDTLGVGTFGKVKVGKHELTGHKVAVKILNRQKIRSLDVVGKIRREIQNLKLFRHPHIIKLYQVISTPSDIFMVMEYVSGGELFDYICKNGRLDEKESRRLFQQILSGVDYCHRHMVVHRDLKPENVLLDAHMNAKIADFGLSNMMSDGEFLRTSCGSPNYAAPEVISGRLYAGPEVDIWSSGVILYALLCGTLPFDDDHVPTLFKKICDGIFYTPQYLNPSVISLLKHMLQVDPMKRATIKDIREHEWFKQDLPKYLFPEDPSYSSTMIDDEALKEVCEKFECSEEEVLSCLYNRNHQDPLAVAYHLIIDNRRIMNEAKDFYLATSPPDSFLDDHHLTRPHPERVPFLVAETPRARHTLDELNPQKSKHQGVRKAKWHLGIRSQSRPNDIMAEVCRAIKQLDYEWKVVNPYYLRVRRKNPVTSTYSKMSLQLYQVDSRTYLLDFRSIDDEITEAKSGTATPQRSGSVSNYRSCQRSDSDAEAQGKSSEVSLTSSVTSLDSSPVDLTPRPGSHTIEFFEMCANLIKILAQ
Chain of Calcium/calmodulin-dependent protein kinase type 1D (Homo sapiens) (Q8IU85 whole entry, looked up): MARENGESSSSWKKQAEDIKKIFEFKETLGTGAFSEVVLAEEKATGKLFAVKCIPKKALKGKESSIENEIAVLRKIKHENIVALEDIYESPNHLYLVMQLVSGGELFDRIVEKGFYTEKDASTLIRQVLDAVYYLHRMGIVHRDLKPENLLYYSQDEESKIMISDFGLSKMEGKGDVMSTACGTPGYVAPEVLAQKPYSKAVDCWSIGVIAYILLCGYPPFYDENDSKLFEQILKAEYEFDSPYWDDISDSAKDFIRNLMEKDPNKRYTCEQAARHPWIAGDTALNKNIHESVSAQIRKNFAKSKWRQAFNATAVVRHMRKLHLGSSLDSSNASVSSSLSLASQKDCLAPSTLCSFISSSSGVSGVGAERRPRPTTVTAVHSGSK
Chain of Ribosomal protein S6 kinase alpha-6 (Homo sapiens) (Q9UK32 whole entry): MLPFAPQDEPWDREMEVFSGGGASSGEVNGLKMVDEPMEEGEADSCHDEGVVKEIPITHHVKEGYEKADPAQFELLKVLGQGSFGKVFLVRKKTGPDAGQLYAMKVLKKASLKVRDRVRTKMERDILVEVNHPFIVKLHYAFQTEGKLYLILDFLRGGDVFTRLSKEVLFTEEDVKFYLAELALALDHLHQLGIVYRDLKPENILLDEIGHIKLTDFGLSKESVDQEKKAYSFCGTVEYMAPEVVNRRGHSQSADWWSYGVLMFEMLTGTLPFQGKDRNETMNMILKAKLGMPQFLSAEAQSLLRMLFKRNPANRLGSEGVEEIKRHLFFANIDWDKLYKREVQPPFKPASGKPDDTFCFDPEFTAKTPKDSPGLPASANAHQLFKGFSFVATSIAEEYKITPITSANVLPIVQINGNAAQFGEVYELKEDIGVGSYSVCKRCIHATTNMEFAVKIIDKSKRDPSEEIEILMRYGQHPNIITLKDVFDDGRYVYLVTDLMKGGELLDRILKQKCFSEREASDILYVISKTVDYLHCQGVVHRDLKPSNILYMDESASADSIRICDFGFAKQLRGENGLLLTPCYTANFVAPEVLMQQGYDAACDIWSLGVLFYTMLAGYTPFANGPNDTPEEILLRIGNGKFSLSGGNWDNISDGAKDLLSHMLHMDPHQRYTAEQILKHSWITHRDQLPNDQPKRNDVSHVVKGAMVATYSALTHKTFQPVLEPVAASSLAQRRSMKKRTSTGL

Compound	inhibition [1]	inhibition [2]	inhibition [3]	inhibition [4]	inhibition [5]	inhibition [6]	inhibition [7]	inhibition [8]	inhibition [9]	inhibition [10]	inhibition [11]	inhibition [12]	inhibition [13]	inhibition [14]	inhibition [15]	inhibition [16]	inhibition [17]	inhibition [18]	inhibition [19]	inhibition [20]
Fc1ccc(Nc2nccc(-c3c(-c4ccc(C(F)(F)F)cc4)nn4ncccc34)n2)cc1F	0.66%	2.17%	2.25%	0.8%	-0.85%	2.84%	1.5%	1.79%	0.39%	1.16%	3.75%	2.79%	1.57%	2.38%	1.19%	1.46%	0.71%	-0.76%	1.66%	3.04%
O=C(O[C@H]1CN[C@H](C#Cc2cc3ncnc(Nc4ccc5c(cnn5Cc5ccccc5)c4)c3s2)C1)N1CCOCC1	-1.11%	-0.09%	-1.15%	-1.55%	4.74%	-2.07%	0.07%	1.24%	3.86%	2.29%	3.11%	3.37%	4.34%	0.74%	2.54%	1.3%	3.58%	0.26%	1.04%	-0.77%
CCOc1ccc2c(-c3ccnc(Nc4cc(OC)cc(C(F)(F)F)c4)n3)cnn2n1	0.36%	-0.01%	1.56%	0.96%	3.1%	1.37%	-0.48%	0.25%	1.28%	1.34%	3.94%	4.52%	21.2%	0.53%	5.51%	1.89%	6.6%	0.33%	2.28%	-1.52%
COc1ccc(-c2nn3ncccc3c2-c2ccnc(Nc3ccc(F)c(F)c3)n2)cc1	1.98%	3.06%	9.35%	5.4%	7.74%	5.09%	6.1%	5.22%	9.36%	2.91%	6.49%	3.92%	5.51%	3.95%	7.79%	5.66%	7.14%	-0.12%	1.91%	3.21%
Cn1c(-c2nonc2N)nc2cnccc21	5.91%	3.35%	6.24%	5.57%	10.7%	2.77%	13.6%	3.36%	3.2%	0.94%	4.41%	0.78%	4.88%	2.34%	5.84%	3.19%	6.4%	0.12%	0.97%	3.13%
O=C(O[C@H]1CN[C@H](C#Cc2cc3ncnc(Nc4ccc(OCc5cccc(F)c5)c(Cl)c4)c3s2)C1)N1CCOCC1	1.82%	3.69%	4.68%	6.81%	6.86%	7.16%	6.57%	4.66%	4.92%	4.18%	2.14%	0.4%	0.97%	-0.35%	1.81%	2.06%	3.32%	-0.02%	-0.12%	2.9%
